Results published in PubChem BioAssay (Tox21).
Values joined by “and” are separate entries in the source; they are usually repeats but may differ in a detail not shown here. Equal values may be shown once. Records with an inconclusive call do not appear. Entries that show only a call come without a potency. Some compounds were tested as several samples or in several runs, with calls that do not always agree. Active and inactive are the calls of the source. Unless noted, calls come from the whole dose curve; as a rule, active = well fitted curve in the direction sought with a large enough effect in the repeat runs; inconclusive = weak or mixed curves; inactive = no such curve, though single readings can be large; an effect the other way counts as inactive or inconclusive.

Assays:
[1] = qHTS assay for small molecule agonists of the p53 signaling pathway - cell viability (AID 651633; calls by dose curve; note: nearly all actives have a fitted effect of over 30% in size; note: potency is the fitted concentration of half-maximal effect)
How it was run: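 Viability counter-read: CellTiter-Glo luminescence (30 min, room temperature) in the same p53RE-bla plates. These plates had been exposed to compounds for 16 h at 37 C.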

[2] = qHTS assay for small molecules that induce genotoxicity in human embryonic kidney cells expressing luciferase-tagged ATAD5 - cell viability (AID 651634; calls by dose curve; note: nearly all actives have a fitted effect of over 25% in size; note: potency is the fitted concentration of half-maximal effect)
How it was run: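 HEK293T ATAD5-luc cells, 2,000/well; compound 15.5 hr, 37C/5% CO2; CellTiter-Fluor 30 min, 37C; fluorescence read.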

[3] = qHTS assay for small molecule disruptors of the mitochondrial membrane potential - cell viability (AID 720634; calls by dose curve; note: nearly all actives have a fitted effect of over 20% in size; note: potency is the fitted concentration of half-maximal effect)
How it was run: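 Luminescence from CellTiter-Glo (ATP content) gave viability in HepG2 cells, read in the same wells as the MMP dye assay after 1 hr compound exposure at 37 C.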

[4] = qHTS assay to test for compound auto fluorescence at 590 nm (red) in HepG2 cells (AID 720674)
How it was run: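 We screened compounds on adherent HepG2 cells, incubating them for an hour at 37 C in 5% CO2 before reading emission at 590 nm under 540 nm excitation; values reflect equivalence to Rose Bengal sodium fluorescence.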

[5] = qHTS assay to test for compound auto fluorescence at 535 nm (green) in HepG2 cells (AID 720675)
[6] = qHTS assay to test for compound auto fluorescence at 460 nm (blue) in HEK293 cells (AID 720678)
How it was run: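 HEK293, 2,000 cells/well, 10% dialyzed FBS; attach 4-5 hr 37C; pin compound or DMSO; o/n 37C/5% CO2; fluorescence 405/460 nm; triamterene-equivalent units.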

[7] = qHTS assay to test for compound auto fluorescence at 590 nm (red) in HEK293 cells (AID 720679)
How it was run: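 Intensity at 540nm excitation and 590nm emission is reported as Rose Bengal sodium-equivalent autofluorescence. Measurements followed overnight exposure (37C, 5% CO2) of HEK293 cells, 2,000 per well, to 23 nL compound.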

[8] = qHTS assay to test for compound auto fluorescence at 535 nm (green) in HEK293 cells (AID 720680)
[9] = qHTS assay to test for compound auto fluorescence at 460 nm (blue) in HEK293 cell free culture (AID 720681); note: potency is the fitted concentration of half-maximal effect
How it was run: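 Blue fluorescence (Ex 405/Em 460 nm, triamterene-equivalent) was read immediately after pin transfer of compound or DMSO into medium (DMEM, 10% FBS) without cells.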

[10] = qHTS assay to test for compound auto fluorescence at 535 nm (green) in HEK293 cell free culture (AID 720682)
How it was run: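 Green-channel intensity (Ex/Em 485/535 nm) was recorded from compound-treated wells containing only DMEM with 10% FBS. Fluorescein provided the equivalency standard.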

[11] = qHTS assay to test for compound auto fluorescence at 590 nm (red) in HEK293 cell free culture (AID 720683)
How it was run: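 Red-channel autofluorescence of compounds in culture medium (DMEM, 10% FBS), no cells, measured at 540/590 nm. Rose Bengal sodium is the reference fluorophore for equivalence.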

[12] = qHTS assay to test for compound auto fluorescence at 590 nm (red) in HepG2 cell free culture (AID 720684)
How it was run: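 No cells present: MEM + 10% FBS only. Compound pinned in, red label read (540/590 nm). Activity = fluorescence equivalent to Rose Bengal sodium.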

[13] = qHTS assay to test for compound auto fluorescence at 535 nm (green) in HepG2 cell free culture (AID 720686)
[14] = molecular target: Glucocorticoid receptor (Homo sapiens) (UniProt P04150); test: qHTS assay to identify small molecule agonists of the glucocorticoid receptor (GR) signaling pathway (AID 720691; active = well fitted activation curve with a large enough effect in the signal ratio in the repeat runs, not every such curve was filed as active; the % refers to the signal ratio)
Chain of Glucocorticoid receptor (Homo sapiens) (P04150 whole entry, looked up): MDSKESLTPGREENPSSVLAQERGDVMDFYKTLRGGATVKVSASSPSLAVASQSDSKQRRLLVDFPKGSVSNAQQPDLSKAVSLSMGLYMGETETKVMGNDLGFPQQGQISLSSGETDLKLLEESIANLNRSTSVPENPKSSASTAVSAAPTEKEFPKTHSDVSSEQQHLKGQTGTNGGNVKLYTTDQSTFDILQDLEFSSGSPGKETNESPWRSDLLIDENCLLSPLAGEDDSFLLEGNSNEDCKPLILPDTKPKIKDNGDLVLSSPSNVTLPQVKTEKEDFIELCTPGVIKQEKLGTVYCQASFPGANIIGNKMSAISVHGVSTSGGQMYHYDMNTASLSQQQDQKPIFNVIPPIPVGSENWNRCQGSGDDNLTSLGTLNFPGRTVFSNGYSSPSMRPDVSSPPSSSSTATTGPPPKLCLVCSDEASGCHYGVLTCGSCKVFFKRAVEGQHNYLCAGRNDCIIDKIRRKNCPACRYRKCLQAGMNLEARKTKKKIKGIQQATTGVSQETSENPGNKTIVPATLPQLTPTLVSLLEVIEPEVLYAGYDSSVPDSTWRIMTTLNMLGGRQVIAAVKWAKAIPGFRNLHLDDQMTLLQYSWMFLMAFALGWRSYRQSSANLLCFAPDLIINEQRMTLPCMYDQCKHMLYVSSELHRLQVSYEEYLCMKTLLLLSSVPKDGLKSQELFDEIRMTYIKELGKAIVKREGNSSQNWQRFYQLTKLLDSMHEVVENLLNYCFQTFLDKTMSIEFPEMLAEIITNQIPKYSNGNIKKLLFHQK
How it was run: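 HeLa GR-bla reporter line; cells pre-incubated 4 h, compound in DMSO 18 h at 37 C; LiveBLAzer B/G FRET substrate 2 h RT; fluorescence intensity read-out.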

[15] = qHTS assay for small molecules that induce genotoxicity in human embryonic kidney cells expressing luciferase-tagged ATAD5 (AID 651632); note: nearly all actives have a fitted effect of over 15% in size
How it was run: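 Luminescence read-out: after 16 hr compound exposure at 37C, ATAD5-luciferase HEK293T cells received Amplite, 30 min RT, then CCD imaging. A rise in signal marks genotoxic stress.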

[16] = qHTS assay for small molecule disruptors of the mitochondrial membrane potential (AID 720635); note: potency is the fitted concentration of half-maximal effect
How it was run: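 Mitochondrial membrane potential tracked with Mito-MPS dye, red aggregates (ex 540/em 590 nm) against green monomers (ex 490/em 535 nm). Compound treatment 1 hr at 37C, dye 30 min in HepG2.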

[17] = qHTS assay to test for compound auto fluorescence at 460 nm (blue) in HepG2 cell free culture (AID 720685)
How it was run: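 Cell-free plates of MEM plus 10% FBS received 23 nL compound or DMSO vehicle; blue-channel (405/460 nm) intensity scored against triamterene as reference fluorophore.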

[18] = qHTS assay to test for compound auto fluorescence at 460 nm (blue) in HepG2 cells (AID 720687)
How it was run: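 Blue-channel autofluorescence (Ex/Em 405/460 nm, triamterene-equivalent) was measured after 1 hr compound exposure at 37 C, 5% CO2. Cells were HepG2, plated overnight at 37 C in MEM plus 10% FBS.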

[19] = molecular target: Glucocorticoid receptor (Homo sapiens) (UniProt P04150); test: qHTS assay to identify small molecule antagonists of the glucocorticoid receptor (GR) signaling pathway (AID 720692; active = well fitted inhibition curve with a large enough effect in the signal ratio in the repeat runs, not every such curve was filed as active; the % refers to the signal ratio)
How it was run: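 Read-out: beta-lactamase FRET substrate fluorescence, 2 h at room temperature, in HeLa cells stably carrying a GRE-driven bla reporter. Compounds were co-incubated with 5 nM dexamethasone agonist (final) for 18 h at 37 C.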

Row | Compound | Potency [1] | Potency [2] | Potency [3] | Potency [4] | Potency [5] | Potency [6] | Potency [7] | Potency [8] | Potency [9] | Potency [10] | Potency [11] | Potency [12] | Potency [13] | Potency [14] | Potency [15] | Potency [16] | Potency [17] | Potency [18] | Potency [19]
1 | Nc1nc(-c2ccccc2)cs1 | inactive | inactive | inactive | inactive | inactive | inactive | inactive | inactive | inactive | inactive | inactive | inactive | inactive | inactive |  |  |  |  | 
2 | O=C(c1ccc(O)c(O)c1)c1ccc(O)cc1O |  |  | inactive | inactive | inactive |  | inactive | inactive | 35.5 µM (active) | inactive | inactive | inactive | inactive | inactive | inactive | 3.85 µM (active) | inactive | inactive | 
3 | O=C(O)c1cc(O)c2ccccc2c1O | 30.6 µM (active) | inactive |  | inactive | inactive | inactive | inactive | inactive | inactive | inactive | inactive | inactive | inactive |  |  |  | inactive |  | 
4 | CN(C)c1ccc(C(=C2C=CC(=[N+](C)C)C=C2)c2ccc(N(C)C)cc2)cc1 | 10.6 µM (active) and 9.64 µM (active) and 30.6 µM (active) | 11.9 µM (active) and 21.6 µM (active) and 24.3 µM (active) | 54.2 µM (active) | inactive | inactive |  | inactive |  | inactive | inactive | inactive | inactive | inactive | inactive |  | 139 nM (active) and 30.5 nM (active) and 68.6 nM (active) | inactive | inactive | 
5 | O=C1CCc2ccc(OCCCCN3CCN(c4cccc(Cl)c4Cl)CC3)cc2N1 | 23.7 µM (active) | inactive |  | inactive | inactive |  |  | inactive | inactive | inactive | inactive | inactive | inactive | inactive |  |  | inactive |  | 
6 | C#CC1(O)CC[C@H]2[C@@H]3CCC4=CCCC[C@@H]4[C@H]3CC[C@@]21C (stereo not given in full) | inactive and 68.6 µM (active) |  | inactive |  | inactive | inactive | inactive |  | inactive | inactive | inactive | inactive | inactive | inactive |  | 9.02 µM (active) and 17.2 µM (active) | inactive |  | 
7 | Cc1cc(-c2ccc(N=Nc3cc(S(=O)(=O)O)c4ccccc4c3N)c(C)c2)ccc1N=Nc1cc(S(=O)(=O)O)c2ccccc2c1N |  |  | inactive | inactive | inactive |  | inactive | inactive | inactive | inactive | inactive | inactive | inactive | inactive | inactive | 12.3 µM (active) | inactive | inactive | 
8 | CN1CCC[C@@H]1CCO[C@](C)(c1ccccc1)c1ccc(Cl)cc1 | inactive | inactive | inactive | inactive | inactive | inactive | inactive |  | inactive | inactive | inactive | inactive | inactive |  |  |  | inactive | inactive | 
9 | CN1CCN2c3ccccc3Cc3ccccc3C2C1 (stereo not given) |  |  | inactive | inactive | inactive |  | inactive | inactive | inactive | inactive | inactive | inactive | inactive |  |  |  | inactive | inactive | 
10 | CCCCCCCCCCC[C@@H](C[C@@H]1OC(=O)[C@H]1CCCCCC)OC(=O)[C@H](CC(C)C)NC=O | inactive | inactive | inactive | inactive | inactive | inactive | inactive | inactive | inactive | inactive | inactive | inactive | inactive | inactive |  |  | inactive | inactive | 
11 | Cc1ccc(C(C)C)cc2c(C)ccc1-2 | inactive | inactive | inactive |  |  | inactive | inactive | inactive | inactive | inactive | inactive | inactive | inactive | inactive |  | inactive | inactive | inactive | inactive
